Source: the supplement of paper PMC3334620
Whole data set: some 33,000 sequences, median “E-score (-0.5 to 0.5)” near -0.016, cut for the highest 2% near 0.3. The list comes from a sample in which the highest values are over-represented; it also holds similar and randomly drawn sequences.

Target: T1, Yer184c (UniProt P39961)
T1 sequence: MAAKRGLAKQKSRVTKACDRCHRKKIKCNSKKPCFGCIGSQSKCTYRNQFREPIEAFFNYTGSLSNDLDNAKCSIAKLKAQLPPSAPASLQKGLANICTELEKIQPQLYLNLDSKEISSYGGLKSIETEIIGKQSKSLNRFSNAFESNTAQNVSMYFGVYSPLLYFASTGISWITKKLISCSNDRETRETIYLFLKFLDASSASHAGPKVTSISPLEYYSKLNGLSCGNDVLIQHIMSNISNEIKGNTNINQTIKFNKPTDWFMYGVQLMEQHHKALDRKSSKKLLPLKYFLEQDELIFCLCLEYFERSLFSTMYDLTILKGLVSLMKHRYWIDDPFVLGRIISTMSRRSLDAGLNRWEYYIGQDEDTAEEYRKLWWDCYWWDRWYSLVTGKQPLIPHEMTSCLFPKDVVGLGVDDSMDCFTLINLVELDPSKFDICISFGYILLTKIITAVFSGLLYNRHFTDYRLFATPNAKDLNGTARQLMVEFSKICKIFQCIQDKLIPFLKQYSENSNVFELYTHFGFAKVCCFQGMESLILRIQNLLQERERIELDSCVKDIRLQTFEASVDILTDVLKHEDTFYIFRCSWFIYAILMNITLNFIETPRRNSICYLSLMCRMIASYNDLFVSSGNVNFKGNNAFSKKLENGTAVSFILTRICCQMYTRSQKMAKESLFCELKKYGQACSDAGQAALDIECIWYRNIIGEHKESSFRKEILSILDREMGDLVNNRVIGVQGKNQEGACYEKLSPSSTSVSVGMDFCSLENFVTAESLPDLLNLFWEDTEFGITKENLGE
Test: PBM E-score (8-mer binding enrichment) (E-score (-0.5 to 0.5)); higher = stronger / more preferred TF binding
Details: protein concentration: 100 nM; construct: GST-full length
Method in brief: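 Universal all-10-mer Agilent arrays, fresh or stripped once, were converted to double-stranded form by primer extension. GST-tagged yeast transcription factors from PURExpress in vitro transcription/translation, full-length or DNA-binding domain only, were applied at about 100-200 nM and detected with fluorescent anti-GST. After masliner normalisation, the Universal PBM Analysis Suite scored each ungapped eight-base word together with its reverse complement by E-score.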

Sequence	PBM E-score
AATATCCC	-0.0444
CTAAAGTC	-0.0167
GACAAAAA	0.333
CCCGGCAG	0.131
GATTGGCC	-0.0975
TATCGGAA	0.351
CGGACCGC	0.104
CGGAATTC	0.277
GGATTCGA	-0.0994
AGAGACAT	-0.0279
AATTGCGC	0.16
CAATTCCG	0.315
ATATGGCA	-0.15
AAGCGACA	-0.0772
ACTTATAA	0.221
CGTATAAC	0.106
CTGGAATC	-0.192
CCGGCGCC	0.354
AGTAATAT	0.338
ATTCCGCG	0.242
AGATGGGA	-0.194
ATCGGCAC	0.27
CCGGCCCG	0.386
CCGCGCGG	0.386
ACGGGAAA	0.159

Sequence	PBM E-score
AACGCGGA	0.178
CTACGGAA	0.205
CATATATA	0.28
AAGGCCGC	0.051
CCGGAAGG	0.28
GCAAGAAA	0.161
CGATATTC	0.155
ATTCCGGG	0.356
GCCCGAGA	0.24
ACTCTCGG	0.344
CGCAACGA	0.0385
ATTGAATA	0.24
ATGTTCAA	0.134
GCGCCGAA	0.343
CAGCGTCC	-0.0361
AACCGCGA	0.225
ACGGATCA	0.248
AGGCCAAA	0.0579
TAGATGGA	-0.162
GATCTGTA	-0.0435
CGGCTCAC	0.183
GCCGGCCC	0.343
GCCCGGGA	0.282
CTGTGGGC	-0.192
ACGAAAGC	0.0461

Sequence	PBM E-score
CCGGCAAC	0.293
AGAGAGTG	-0.158
GTTGGAGA	0.0278
CCGGGCCA	0.14
ATCCGCGA	0.105
ACTCGGAC	0.208
ACATCCGG	0.397
AGAGTGGC	-0.217
AGGGTGAA	-0.136
CCGCCTCA	-0.051
ATGCTCTG	-0.178
CGCGGCCG	0.251
AGTAGCAT	-0.0361
TAACGGAA	0.298
TGTTAACA	0.111
ACCCAAGG	-0.162
CGGGTATA	0.196
CGGAATGC	0.249
AAGCGCCA	-0.208
GGGCCTTA	-0.209
ACCGTTGG	-0.244
GAAGCGTA	-0.0311
CGTAAGCA	-0.252
CCGGATAA	0.4
AACCGGGG	-0.0803

Sequence	PBM E-score
AAACTCCG	0.319
GTTTCGTA	0.274
CGGATATA	0.389
CCAACCAC	-0.0234
AGTTAGTG	0.00554
CGGTCTCA	0.0469
CGGGCCCA	0.0473
CTATGATA	0.162
ACGGCTCG	0.21
GGTCGGCA	0.112
ATGCCAAT	-0.0596
GACCGGCC	0.203
GCCAACCA	-0.155
CACGGACC	0.192
CCCGAACC	0.0911
GCTCCAAA	-0.0747
CGGCGCCG	0.443
ATCCGCGC	0.141
GAGTCAGC	-0.101
GATAATTA	0.318
TAGCCGGA	0.401
AGCCGATA	0.142
CTTCGGTC	0.309
AAAATTAG	0.227
ACAACGGT	-0.0406

Sequence	PBM E-score
ACATTAAA	0.0822
GAATATAA	0.085
TAATATAA	0.339
CGCCATTC	0.0678
GCTGCGAA	0.0893
AATGCCCG	-0.121
AGGAACCG	0.179
ATACCCGA	0.111
TCAGGAAA	0.112
CTTAGCAA	0.0294
GGCTTAAC	-0.0348
TCCCGAGA	0.305
TACTCCGA	0.262
ATTCGCGA	-0.0163
AGCTCGGC	0.316
CATAATAA	0.0808
ACAGACGG	-0.11
ATTTATCG	0.103
ACTATGCA	-0.111
GACGGACA	0.121
GGGCCGGA	0.244
ACGGGTTC	0.0138
ATGCGGCC	0.109
GAGGGAGC	-0.277
CAAGCCGG	0.327

Sequence	PBM E-score
ACGAATAA	0.0316
ATTTTCCG	0.4
GAGTTGAC	-0.0176
AACTCCGA	0.325
GATCCGGA	0.395
ACTTCCAG	-0.112
ATATTTCA	0.201
AACGGGAA	0.25
GGGCGGTA	-0.0752
CACCGAAG	0.192
CGGGCTTC	0.169
CAAATTTA	0.119
TACTAGTA	0.338
GCGGATCA	0.105
ATATTTAA	0.306
CAAACAGC	-0.0581
GTCCGGAA	0.429
AGGAACAG	-0.19
GGGTCTAC	-0.06
CCTACTGA	-0.151
AGTCTTCA	-0.0522
ATTTCGTC	-0.0283
ACGCTTTA	-0.0723
AGGTTAAC	-0.037
GGTGGGAC	-0.349

Sequence	PBM E-score
CACCGGAC	0.268
AGTGCCGG	0.337
AGTTCGAT	-0.0396
AGCTCATG	-0.175
GCGGCGTA	-0.0609
AGCTTAAT	0.201
GGCCGACC	0.028
ATCATTAA	0.307
ACCCTACA	-0.0427
CGTTCCGC	0.262
AACGAACT	0.0561
ACCGAATA	0.173
GCCGAACA	0.329
AGAATTGC	-0.134
ATCGGCCG	0.388
TATATCGA	0.161
ATCCGGAA	0.418
GCAGGATA	-0.168
CGTTCCGA	0.236
AGCCGCGG	0.419
CACCGGCC	0.177
CCCCCTTA	-0.348
CGGGATAG	0.102
GGCGGATA	0.0758
TTATATAA	0.225

Sequence	PBM E-score
CATGCCTA	-0.261
GCGCCGCA	0.166
GCATTCCC	-0.182
GGCTATCA	0.131
GCGGATAA	0.224
AGCCGGAC	0.339
CGTGCTGC	-0.0543
AAAATTAT	0.316
CAATCCGG	0.316
AATATATT	0.38
ATCGGATC	0.298
ATTAAAAG	0.172
ACCGAACG	0.235
GCTATGGA	-0.192
ATACCCAT	-0.0126
CAGTGTGA	0.0148
GGGGCCGA	-0.192
CGTTCGGA	0.342
ATTATCCA	0.0655
TAGAAATA	0.126
TCAACGGA	0.315
CAAGCCGA	0.324
CCCGACTC	-0.0899
CCGAGAAA	0.351
GTATAAAC	0.256

Sequence	PBM E-score
ATTTTCCC	0.00872
ATACACGG	0.047
CGCGTAGC	-0.0173
AATTCCAA	0.116
CAATGCAG	-0.0658
GAACCTCC	-0.0558
AATCGGAG	0.216
ATCAAGTC	-0.0287
AATTCCGA	0.389
CTATATAA	0.0877
CGGTACCG	0.32
CAGTTGAC	-0.0401
AACGGACT	0.14
TCCTGCGA	0.00447
ATTCCGTG	0.313
ACTCGGCC	0.121
AACCGGGC	0.187
CTAGGCAC	-0.14
AACTGCTC	-0.0494
GCTGCACA	-0.159
AGACCCAA	-0.134
ACGGGACC	-0.109
CGCCGGCA	0.345
CGTCTACC	0.0232
ATTCGGTC	0.244
